Assay results: the supplement of paper PMC12669032
Unmarked numbers belong to inactive results.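 Rule for the calls: active = AUC reduced over 20% with Padj below 0.05 in at least 2 of 3 replicates; inactive = otherwise.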

What was measured:
Assay in all cases: growth AUC relative to DMSO control (median of replicates) (fraction); higher = more growth (less inhibition), active = hit call of the paper
Settings in all cases: 20 µM; 24 h
Akkermansia muciniphila = tested on: Akkermansia muciniphila
How it was run: (§1)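 Starting at OD600 0.05, gut bacterial monocultures in mGAM were grown anaerobically at 37 °C with 20 µM compound (1% DMSO) under pierced gas-permeable seals. OD600 was read every hour for 24 h, and the lowest OD of each curve was set to 0. Area under the growth curve was normalised to the plate median of solvent-only wells, or to row and column medians on the industrial chemical plate, and the median of three biological replicates grown on separate days is given.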

Bacteroides caccae = tested on: Bacteroides caccae
How it was run: as §1

Bacteroides clarus = tested on: Bacteroides clarus
How it was run: as §1

Bacteroides dorei = tested on: Bacteroides dorei
How it was run: as §1

Bacteroides stercoris = tested on: Bacteroides stercoris
How it was run: as §1

[1] = tested on: Bacteroides thetaiotaomicron
How it was run: as §1

Bacteroides uniformis = tested on: Bacteroides uniformis
How it was run: as §1

[2] = tested on: Bifidobacterium longum subsp. longum
How it was run: as §1

Clostridium difficile = tested on: Clostridium difficile
How it was run: as §1

Collinsella aerofaciens = tested on: Collinsella aerofaciens
How it was run: as §1

Coprococcus comes = tested on: Coprococcus comes
How it was run: as §1

Escherichia coli ED1a = tested on: Escherichia coli ED1a
How it was run: as §1

Escherichia coli IAI1 = tested on: Escherichia coli IAI1
How it was run: as §1

Eubacterium rectale = tested on: Eubacterium rectale
How it was run: as §1

[3] = tested on: Fusobacterium nucleatum subsp. animalis
How it was run: as §1

Lactobacillus gasseri = tested on: Lactobacillus gasseri
How it was run: as §1

Lactobacillus paracasei = tested on: Lactobacillus paracasei
How it was run: as §1

Odoribacter splanchnicus = tested on: Odoribacter splanchnicus
How it was run: as §1

[4] = tested on: Parabacteroides distasonis
How it was run: as §1

Parabacteroides merdae = tested on: Parabacteroides merdae
How it was run: as §1

SMILES	growth AUC (Akkermansia muciniphila)	growth AUC (Bacteroides caccae)	growth AUC (Bacteroides clarus)	growth AUC (Bacteroides dorei)	growth AUC (Bacteroides stercoris)	growth AUC [1]	growth AUC (Bacteroides uniformis)	growth AUC [2]	growth AUC (Clostridium difficile)	growth AUC (Collinsella aerofaciens)	growth AUC (Coprococcus comes)	growth AUC (Escherichia coli ED1a)	growth AUC (Escherichia coli IAI1)	growth AUC (Eubacterium rectale)	growth AUC [3]	growth AUC (Lactobacillus gasseri)	growth AUC (Lactobacillus paracasei)	growth AUC (Odoribacter splanchnicus)	growth AUC [4]	growth AUC (Parabacteroides merdae)
CCOC(=O)N(C)C(=O)CSP(=S)(OCC)OCC	1.11	1.04	0.999	1.01	1.01	0.994	0.991	0.991	1.01	0.997	1.01	1.01	0.987	0.898	1.1	1.03	1.03	1.03	0.999	0.985
CN(C)NC(=O)CCC(=O)O	0.948	1	1.01	1.04	1.01	0.998	0.992	1.01	0.991	1	0.998	0.988	1.01	0.926	0.956	1.01	1.02	0.989	1.03	1.02
COP(=O)(OC)Oc1ccc(S(C)(=O)=O)c(C)c1	0.876	0.971	0.963	0.987	1.01	1	0.981	0.956	0.994	1.01	0.989	1	0.983	0.795	0.998	1.07	0.971	1.02	1.02	0.995
Cc1ccc(NC(=O)c2snnc2C)cc1Cl	0.741	0.968	0.914	1.03	0.879	0.905	1.02	0.898	1	1.05	0.965	0.968	0.937	1	0.938	1.08	0.866	0.975	0.986	0.973
CCOP(=S)(OCC)Oc1nc(Cl)c(Cl)cc1Cl	0.91	0.999	0.95	1.03	1.07	0.978	1	0.943	1.01	0.986	0.995	1.02	1.01	1.11	0.982	0.992	0.993	1	0.963	0.96
Cc1c(F)c(F)c(COC(=O)[C@@H]2[C@H](/C=C(\Cl)C(F)(F)F)C2(C)C)c(F)c1F (mixture of isomers)	0.937	0.943	0.993	0.935	0.981	0.989	1.01	0.997	1	0.976	0.956	1	0.993	1.01	1	0.897	0.956	1.04	0.976	0.994
CC(C)OP(=O)(OC(C)C)SCc1ccccc1	1.12	0.976	0.99	0.981	0.997	0.964	0.968	0.902	0.968	1	1.03	1.01	0.984	1.09	1.01	0.959	1.01	1.05	0.866	0.988
O=C(O)C(F)(F)C(F)(F)C(F)(F)C(F)(F)C(F)(F)C(F)(F)C(F)(F)F	1.01	1	1	0.998	1.01	1.04	0.963	1.04	0.991	1	1.02	1	0.998	1	1	1.01	0.966	0.979	0.934	1
CCCN(CCC)N=O	1.07	1.01	1.02	1	1	0.999	1.03	0.902	1.01	0.977	1.02	1.03	1	0.979	0.989	0.956	0.984	1.06	1.11	1.03
CCCCCCCCCc1ccc(O)cc1	1.02	1.03	0.739 (active)	1.01	0.0469 (active)	1.01	0.289 (active)	0.929	1.03	0.925	0.989	0.998	1.01	0.968	0.989	0.904	1.01	0.841	0.885	0.971
CC(C)C1(C)N=C(c2nc3ccccc3cc2C(=O)O)NC1=O (stereo not given)	0.971	1.01	1.02	0.957	1.03	0.992	1.01	0.967	0.958	0.962	1.01	0.985	0.983	0.965	1.02	1.03	0.891	0.908	0.986	0.997
CC(C)(C)C(O)(CCc1ccc(Cl)cc1)Cn1cncn1 (stereo not given)	0.856	0.965	1.01	1.03	1.1	0.98	0.959	0.956	1.06	1.06	1.02	1.01	0.991	0.879	1.05	1.04	0.968	0.973	0.903	0.962
